{
  "source": "PubChem BioAssay AID652054",
  "about": "(National Center for Advancing Translational Sciences (NCATS), 2013)",
  "note": "Among all 360,000 compounds or so, about 9,100 (2.5%) were called active. About 4% were inconclusive and are not listed. The sample as a whole holds a higher share of actives than the screen did. Values without a mark were called inactive. No stated cut-off is given here; in the data, active means max response below about -50%; inconclusive means no clear call, values can overlap the other calls; inactive means above that. On the % scale 0 is the no-effect control and ±100 the full control effect.",
  "data": [
    {"target": "D(3) dopamine receptor (Homo sapiens) (UniProt P35462)", "sequence (P35462 whole entry, looked up)": "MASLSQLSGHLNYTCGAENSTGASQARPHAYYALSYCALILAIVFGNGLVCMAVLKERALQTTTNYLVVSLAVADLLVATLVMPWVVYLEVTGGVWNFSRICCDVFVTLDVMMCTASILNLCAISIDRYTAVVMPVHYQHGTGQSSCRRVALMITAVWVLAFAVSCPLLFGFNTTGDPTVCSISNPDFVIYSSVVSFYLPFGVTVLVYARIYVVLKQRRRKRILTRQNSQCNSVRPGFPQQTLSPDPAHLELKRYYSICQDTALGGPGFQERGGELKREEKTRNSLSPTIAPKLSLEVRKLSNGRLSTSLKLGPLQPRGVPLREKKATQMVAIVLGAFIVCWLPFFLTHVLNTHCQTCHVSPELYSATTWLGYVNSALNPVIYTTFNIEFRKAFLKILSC", "test": "qHTS of D3 Dopamine Receptor Antagonist: qHTS", "conditions": "D3R cells, DiscoveRx beta-arrestin luminescence, antagonist mode; hits give low values", "outline": "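Cells expressing the human receptor were seeded at 1500 cells/well, incubated overnight at 37 degrees C in 5% CO2, then exposed to library compounds with dopamine controls for 90 minutes at 37 degrees C before luminescent detection.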", "values": [
      {"smiles": "CCC(C)(C)n1nnnc1C(c1cccs1)N1CCN(c2nc3ccccc3s2)CC1", "note": "(stereo unspecified)", "max response, negative = inhibition": "-16.1%"},
      {"smiles": "CC(=NNC(N)=O)C1CC2CCC1CC2", "note": "(stereo unspecified)", "max response, negative = inhibition": "16.7%"},
      {"smiles": "O=C(/C=C/Sc1ncn[nH]1)c1ccc(Cl)cc1", "max response, negative = inhibition": "-50.9% (active)"},
      {"smiles": "CCOc1ccc(CC(=O)NC2CCN(Cc3ccccc3)CC2)cc1", "max response, negative = inhibition": "-12.8%"},
      {"smiles": "CCC1CCCCN1C(=S)NC(=O)c1ccco1", "note": "(stereo unspecified)", "max response, negative = inhibition": "-122% (active)"},
      {"smiles": "CCc1nc2c(OCCOc3ccccc3)cccn2c1N(C)C(=O)c1cccs1", "max response, negative = inhibition": "-19.8%"},
      {"smiles": "COc1cccc(NC(=O)N(C)C[C@@H]2Oc3ncc(Br)cc3C(=O)N([C@@H](C)CO)C[C@H]2C)c1", "max response, negative = inhibition": "-24.9%"},
      {"smiles": "COc1cc(OC)c2ccc(=O)oc2c1C(CCN1CCN(c2ccccc2)CC1)c1ccc2c(c1)OCO2", "note": "(stereo unspecified)", "max response, negative = inhibition": "-81.3% (active)"},
      {"smiles": "O=[N+]([O-])c1ccc(CN2CC(N3CCC(c4ccccc4)CC3)CS2(=O)=O)cc1", "note": "(stereo unspecified)", "max response, negative = inhibition": "-23.6%"},
      {"smiles": "CCNC(=O)C1CCCN(C(=O)c2cc(F)ccc2C)CC1", "note": "(stereo unspecified)", "max response, negative = inhibition": "15.3%"},
      {"smiles": "CCc1cccc(C)c1NC(=O)COC(=O)CNC(=O)c1cccs1", "max response, negative = inhibition": "5.78%"},
      {"smiles": "COc1cc(C(CCN2CCN(c3ccccc3)CC2)c2c(OC)cc(OC)c3ccc(=O)oc23)cc(OC)c1OC", "note": "(stereo unspecified)", "max response, negative = inhibition": "-84.7% (active)"},
      {"smiles": "CCCN1CC=C2C(C#N)=C(N)C(C#N)(C#N)C(c3cc(OC)ccc3OC)C2C1", "note": "(stereo unspecified)", "max response, negative = inhibition": "-67.2% (active)"},
      {"smiles": "CC(CNC(=O)c1ccc(Br)o1)NC(=O)c1ccc(Br)o1", "note": "(stereo unspecified)", "max response, negative = inhibition": "-72.7% (active)"},
      {"smiles": "CCOC(=O)C1CCCCN1Cc1ccc(OC)c(OC)c1OC", "note": "(stereo unspecified)", "max response, negative = inhibition": "-50.5% (active)"},
      {"smiles": "COc1ccc(-c2cc(C(=O)NCCCN3CCOCC3)no2)cc1", "max response, negative = inhibition": "1.86%"},
      {"smiles": "N#CCCn1cnc2ccccc21", "max response, negative = inhibition": "-1.87%"},
      {"smiles": "CCOC(=O)N1C(=O)C[C@](Sc2ccc(C)cc2)(C(=O)OC)[C@H]1c1ccccc1", "max response, negative = inhibition": "28.6%"},
      {"smiles": "Cn1c(C(=O)NCCN2CCc3ccccc3C2)cc2c(=O)[nH]c3ccccc3c21", "max response, negative = inhibition": "-59.2% (active)"},
      {"smiles": "COc1cc(-c2nnc(NC(=O)CS(=O)(=O)c3ccc(Cl)cc3)o2)cc(OC)c1OC", "max response, negative = inhibition": "-6.21%"},
      {"smiles": "Cc1ccc(S(=O)(=O)N(C)C)cc1NC(=O)/C=C/c1cccs1", "max response, negative = inhibition": "-18.2%"},
      {"smiles": "O=C(N/N=C/c1cc(Br)c(O)c([N+](=O)[O-])c1)C(O)(c1ccccc1)c1ccccc1", "max response, negative = inhibition": "-10.9%"},
      {"smiles": "CCn1c(SCC(=O)NCC2CCCO2)nc2ccccc21", "note": "(stereo unspecified)", "max response, negative = inhibition": "1.46%"},
      {"smiles": "Cc1cc(C)n(CC(O)CN(c2ccccc2)S(=O)(=O)c2ccc3ccccc3c2)n1", "note": "(stereo unspecified)", "max response, negative = inhibition": "10.5%"},
      {"smiles": "Cc1cccc(C(=O)OCC(=O)NC(C)C2CC3CCC2C3)c1O", "note": "(stereo unspecified)", "max response, negative = inhibition": "-13.8%"},
      {"smiles": "CCC(CC)C(=O)N1CC(=O)Nc2ccc(Br)cc2C1c1ccccc1", "note": "(stereo unspecified)", "max response, negative = inhibition": "4.84%"},
      {"smiles": "O=C(CC1NCCNC1=O)Nc1ccc(Oc2ccccc2)cc1", "note": "(stereo unspecified)", "max response, negative = inhibition": "24.3%"},
      {"smiles": "COc1cccc(-c2nc(CS(=O)(=O)CC(=O)NCCc3ccc(OC)c(OC)c3)c(C)o2)c1", "max response, negative = inhibition": "1.08%"},
      {"smiles": "Cc1cc(C(=O)NC2CC(C)(C)Cc3c2cnn3-c2ccccc2)n[nH]1", "note": "(stereo unspecified)", "max response, negative = inhibition": "-0.849%"},
      {"smiles": "CC(=O)c1c(C)[nH]c(C(=O)NCc2ccc(C)cc2)c1C", "max response, negative = inhibition": "-6.75%"},
      {"smiles": "Nc1ncnc2c1ncn2[C@@H]1O[C@H](C(=O)N2CCSC2)[C@@H](O)[C@H]1O", "max response, negative = inhibition": "-26.3%"},
      {"smiles": "Cc1nc(Nc2ccc(S(=O)(=O)N3CCCC3)cc2)c2nnn(Cc3ccccc3)c2n1", "max response, negative = inhibition": "-69.4% (active)"},
      {"smiles": "O=C1CC2(CCCC2)Oc2ccc(Cl)cc21", "max response, negative = inhibition": "0%"},
      {"smiles": "Cc1cc(NC(=O)CCN2CCN(Cc3ccccc3)CC2)ccc1Br", "max response, negative = inhibition": "-20.3%"},
      {"smiles": "COc1ccccc1C(=O)NC(CCSC)C(=O)N1CCN(C/C=C/c2ccccc2)CC1", "note": "(stereo unspecified)", "max response, negative = inhibition": "-14%"},
      {"smiles": "CCCCC[C@H](C)N1C[C@@H](COCc2ccccc2)Oc2cc(N3CC[C@@H](N(C)C)C3)ccc2S1(=O)=O", "max response, negative = inhibition": "18.9%"},
      {"smiles": "NC1=CC(=O)C(=O)c2cccnc21", "max response, negative = inhibition": "-69.1% (active)"},
      {"smiles": "COC(=O)C1=CN(c2c(C)cc(C)cc2C)C(N)=C(C#N)C1c1cccc(F)c1", "note": "(stereo unspecified)", "max response, negative = inhibition": "2.73%"},
      {"smiles": "CCn1cc(C(=O)NCCCN2CCCCCC2)c(=O)c2cc(S(=O)(=O)N3CCc4ccccc4C3)ccc21", "max response, negative = inhibition": "-2.35%"},
      {"smiles": "CC(C)CN1C(=O)CN(S(C)(=O)=O)CC1(C)C(=O)NCc1ccccc1", "note": "(stereo unspecified)", "max response, negative = inhibition": "18.8%"},
      {"smiles": "Oc1ccccc1CN1CCN(C(c2ccccc2)c2ccccc2)CC1", "max response, negative = inhibition": "-76.9% (active)"},
      {"smiles": "COc1ccccc1C(CNC(=O)c1cccc(S(=O)(=O)Nc2ccc(F)cc2)c1)N(C)C", "note": "(stereo unspecified)", "max response, negative = inhibition": "-23.9%"},
      {"smiles": "COc1ccc(C2OC(CCc3ccccc3)Cc3[nH]c(=S)[nH]c(=O)c32)cc1", "note": "(stereo unspecified)", "max response, negative = inhibition": "0%"},
      {"smiles": "CC(C)CCNC(=O)c1[nH]c(C(F)(F)F)nc1-c1ccccc1", "max response, negative = inhibition": "0%"},
      {"smiles": "CCCc1nc2c3ccccc3ccn2c1Cc1ccccc1C(F)(F)F", "max response, negative = inhibition": "-26.6%"},
      {"smiles": "Clc1cccc(Cc2c(-c3cccc(Cl)c3)nc3ccc(Cl)cn23)c1", "max response, negative = inhibition": "33.1%"},
      {"smiles": "Cc1ccc(CN2CCN(Cc3ccc(OCCO)cc3)CC2CCO)o1", "note": "(stereo unspecified)", "max response, negative = inhibition": "4.23%"},
      {"smiles": "COc1cc(NC(=O)NCC2CCN(Cc3ccc(C)cc3)CC2)cc(OC)c1OC", "max response, negative = inhibition": "-16.2%"},
      {"smiles": "NC(=O)c1ccc(CN2CCC(Cc3ccccc3)CC2)cc1", "max response, negative = inhibition": "-23.1%"},
      {"smiles": "COc1cc(OC)c(C(=O)NCc2ccc3c(c2)OCO3)cc1OC", "max response, negative = inhibition": "-7.32%"},
      {"smiles": "CC(=O)c1nn(-c2ccccc2)c(=Nc2ccccc2)cc1C", "max response, negative = inhibition": "18.5%"},
      {"smiles": "COc1cccc(CNc2nc3cc(-c4csc5ccccc45)sc3c(=O)n2C)c1", "max response, negative = inhibition": "6.45%"},
      {"smiles": "CSCc1nnc(NC(=O)c2ccc(S(=O)(=O)N3CCCCC3C)cc2)o1", "note": "(stereo unspecified)", "max response, negative = inhibition": "-20%"},
      {"smiles": "O=[N+]([O-])c1ccc(N=NNc2ccc([N+](=O)[O-])cc2)cc1", "max response, negative = inhibition": "-50.6% (active)"},
      {"smiles": "Cc1cc(Nc2ccc(C)c(C)c2)n2ncnc2n1", "max response, negative = inhibition": "-15.7%"},
      {"smiles": "O=c1[nH][nH]c2c1[C@H](c1ccc(Cl)cc1)O[C@H](CCc1ccccc1)C2", "max response, negative = inhibition": "-23.3%"}
    ]}
  ]
}
